The record followed here is PubChem BioAssay (Tox21).

Structures are written as SMILES. Unmarked numbers belong to inactive results. Inconclusive results are not listed. The source made the active and inactive calls. Unless noted, calls follow the shape of the dose curve; as a rule, active = well fitted curve in the direction sought with a large enough effect in the repeat runs; inconclusive = weak or mixed curves; inactive = no such curve, though single readings can be large; an effect the other way counts as inactive or inconclusive.

Assay [1] is described as follows: qHTS assay for small molecules that induce genotoxicity in human embryonic kidney cells expressing luciferase-tagged ATAD5 (AID 651632). Also: nearly all actives have a fitted effect of over 15% in size. A digest of the protocol:
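Luminescence read-out: after 16 hr compound exposure at 37C, ATAD5-luciferase HEK293T cells received Amplite, 30 min RT, then CCD imaging. A rise in signal marks genotoxic stress.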

Assay [2] is described as follows: qHTS assay for small molecule agonists of the p53 signaling pathway - cell viability (AID 651633; calls by dose curve;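 also: p53RE-bla HCT reporter cells with a stable beta-lactamase p53 reporter; series mostly up to about 83 µM; nearly all actives have a fitted effect of over 30% in size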). A digest of the protocol:
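p53RE-bla cells, seeded at 4,000 per well and rested 5 h at 37 C/5% CO2, received compounds in DMSO for 16 h at 37 C. CellTiter-Glo was then added, and luminescence was read after 30 min at room temperature to gauge cytotoxicity.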

Assay [3] in a line: qHTS assay for small molecules that induce genotoxicity in human embryonic kidney cells expressing luciferase-tagged ATAD5 - cell viability (AID 651634; calls by dose curve; also: nearly all actives have a fitted effect of over 25% in size; also: potency is read from the fitted curve at half-maximal effect). In short, it runs like this: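 HEK293T ATAD5-luc cells, 2,000/well; compound 15.5 hr, 37C/5% CO2; CellTiter-Fluor 30 min, 37C; fluorescence read.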
For orientation: Quantitative high-throughput screening tests each substance at several concentrations.

The nature of assay [4]: qHTS assay for small molecule disruptors of the mitochondrial membrane potential - cell viability (AID 720634; calls by dose curve;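 also: human HepG2 liver cancer cells; series mostly up to about 83 µM; nearly all actives have a fitted effect of over 20% in size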). In short, it runs like this: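 Luminescence from CellTiter-Glo (ATP content) gave viability in HepG2 cells, read in the same wells as the MMP dye assay after 1 hr compound exposure at 37 C.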
The nature of assay [5]: qHTS assay to test for compound auto fluorescence at 590 nm (red) in HepG2 cells (AID 720674). A digest of the protocol:
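Rose Bengal sodium served as the red fluorophore standard. HepG2 monolayers (overnight attachment, MEM with 10% FBS) were exposed to test compounds for 1 hr at 37 C and read at Ex 540/Em 590 nm.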

Assay [6] in a line: qHTS assay to test for compound auto fluorescence at 535 nm (green) in HepG2 cells (AID 720675).
Assay [7] can be described thus: qHTS assay to test for compound auto fluorescence at 460 nm (blue) in HEK293 cells (AID 720678). In short, it runs like this:
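After cell attachment (4-5 hr, 37C), compounds were pinned onto HEK293 monolayers in 10% dialyzed FBS medium. The blue channel (405/460 nm) was read following overnight culture. Equivalency was calculated against triamterene.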

Assay [8] is described as follows: qHTS assay to test for compound auto fluorescence at 590 nm (red) in HEK293 cells (AID 720679). A digest of the protocol:
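Plates of HEK293 cells (10% dialyzed FBS) are treated with 23 nL compound or DMSO vehicle after a 4-5 hr attachment period, incubated overnight at 37C, and read for red fluorescence at 540/590nm.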

The nature of assay [9]: qHTS assay for small molecule agonists of the p53 signaling pathway (AID 651631; calls by dose curve; also: nearly all actives have a fitted effect of over 15% in size; also: potency is read from the fitted curve at half-maximal effect). A digest of the protocol: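 We treat p53RE-bla HCT-116 cells with compounds for 16 h at 37 °C, add LiveBLAzer B/G FRET substrate for 2 h at room temperature, and measure fluorescence intensity.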
Assay [10] can be described thus: qHTS assay for small molecule disruptors of the mitochondrial membrane potential (AID 720635). Also: potency is read from the fitted curve at half-maximal effect. In short, it runs like this:
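HepG2 cells (2,000/well) attached overnight at 37C, then took compound for 1 hr at 37C, 5% CO2. Mito-MPS dye was added for 30 min; fluorescence was read at 490/535 nm (monomers) and 540/590 nm (aggregates).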
% is scaled to controls: 0 for no effect and ±100 for the full control effect.

`O=Cc1c(Cl)cccc1Cl`: the Potency result in assay [1], in assay [2], in [3], in assay [4] and in assay [7] was “inactive” in each case. For the same compound, the outcome in [5], in [6] and in assay [8] was inactive.

On to `CCCCC(=O)O[C@]1(C(=O)CO)[C@@H](C)C[C@H]2[C@@H]3CCC4=CC(=O)C=C[C@]4(C)[C@@]3(F)[C@@H](O)C[C@@]21C`, for which the Potency entry in assay [9], in assay [1], in assay [3] and in [7] was “inactive” each time. Moreover, the Potency in [10] was 19.3 µM (active). Further, the outcome in [5] and in [6] was inactive.

Regarding `CCCCC1C(=O)N(c2ccccc2)N(c2ccc(O)cc2)C1=O` (stereo unspecified), in assay [9], the Potency is 12.7 µM (active). In addition, the Potency entry in assay [1], in assay [3] and in [4] was “inactive” each time. In assay [5], the fluorescence, relative to Rose Bengal was -0.0374% [at 18.6 µM]. In addition, in assay [6], the fluorescence, % of fluorescein control is -0.0204% [at 18.6 µM]. Also, in [7], the fluorescence, % of triamterene is -0.133% [at 18.6 µM].

`CC1(C)C(=O)N(Br)C(=O)N1Cl`: the Potency entry in assay [9], in assay [1], in assay [3] and in [7] was “inactive” each time. The compound was classed as inactive in assay [5], in assay [6] and in [8].

Turning to `CC(=O)OCC(=O)[C@H]1CC[C@H]2[C@@H]3CCC4=CC(=O)CC[C@]4(C)[C@H]3CC[C@]12C`, the Potency entry in assay [1], in assay [2], in assay [3], in [4], in assay [10] and in assay [7] was “inactive” in each case. The compound was classed as inactive in assay [5], in [6] and in [8].

As for `CNC(=S)NC`, the Potency result in assay [9], in [1], in [3] and in [7] was “inactive” each time. The compound was classed as inactive in assay [5], in assay [6] and in assay [8].

As to `Cc1occc1C(=O)Nc1ccc(C(=O)N2CCC(F)(F)/C(=C\C(=O)N3CCC(N4CCCCC4)CC3)c3ccccc32)cc1`, the Potency entry in assay [1], in assay [2], in assay [3], in [4] and in [7] was “inactive” throughout. In addition, the result in assay [5], in assay [6] and in [8] was inactive.

Regarding `O=C(N/N=C/c1ccc([N+](=O)[O-])o1)c1ccc(O)cc1`, the Potency entry in assay [1] and in assay [2] was “inactive” throughout. For the same compound, in assay [10], the Potency was 1.27 µM (active). Besides, the fluorescence, relative to Rose Bengal in assay [5] is -0.334% [at 18.6 µM]. In addition, the fluorescence, % of fluorescein control in [6] was -0.0853% [at 18.6 µM]. In addition, the fluorescence, % of triamterene in assay [7] was 0.159% [at 18.6 µM]. For the same compound, the fluorescence, % of fluorescent control in [8] is 0.101% [at 18.6 µM].

In the case of `C=CC(=O)NCOCC(C)C`, the Potency entry in assay [1], in assay [3], in [4], in [10] and in assay [7] was “inactive” throughout. For the same compound, the compound was classed as inactive in assay [5], in [6] and in [8].

On to `Cc1cc(C(=C2C=CC(=Nc3ccc(S(=O)(=O)O)cc3S(=O)(=O)O)C=C2)c2ccc(Nc3ccc(S(=O)(=O)O)cc3)cc2)ccc1N`, for which the Potency entry in assay [1], in assay [2], in [3], in assay [4] and in assay [7] was “inactive” in each case. Moreover, the result in assay [5], in assay [6] and in assay [8] was inactive.

Take `O=C(N[C@@H](c1ccccc1)[C@@H]1CCCCN1)c1cccc(C(F)(F)F)c1Cl`: the Potency entry in assay [1], in assay [2], in assay [3] and in [7] was “inactive” throughout. The outcome in assay [5], in assay [6] and in [8] was inactive.

Take `CCOC(=O)c1ccccc1OC`: the Potency entry in assay [1], in assay [2], in assay [3], in [10] and in [7] was “inactive” each time. The result in assay [5], in assay [6] and in assay [8] was inactive.

On to `Cc1cc(S(=O)(=O)O)ccc1N=Nc1c(O)ccc2ccccc12`, for which the Potency entry in assay [1], in [2] and in [7] was “inactive” in each case. Moreover, the Potency in assay [3] is 48.6 µM (active). In addition, the compound was classed as inactive in assay [5], in assay [6] and in assay [8].

For the compound `CC1=CC(O)CC(C)(C)C1` (stereo unspecified), the Potency result in assay [1], in [2], in assay [3] and in assay [7] was “inactive” throughout. In addition, the call in assay [5], in assay [6] and in assay [8] was inactive.

As to `COCc1c(C(C)C)nc(C(C)C)c(/C=C/[C@@H](O)C[C@@H](O)CC(=O)O)c1-c1ccc(F)cc1`, the Potency result in [1], in assay [2], in [3] and in assay [7] was “inactive” each time. The compound was called inactive in assay [5], in assay [6] and in assay [8].

For the compound `C1COCO1`, the Potency result in assay [1], in assay [2], in assay [3], in assay [4] and in [7] was “inactive” throughout. The outcome in [5], in assay [6] and in assay [8] was inactive.

As to `CC(N)CN` (stereo unspecified), the Potency result in assay [1], in [2], in assay [3] and in assay [7] was “inactive” each time. For the same compound, the compound was classed as inactive in [5], in assay [6] and in assay [8].

For `Oc1ccc(Nc2ccccc2)cc1`, the Potency entry in [1], in assay [2], in assay [4] and in assay [7] was “inactive” in each case. The Potency in [10] is 54.5 µM (active). Further, the outcome in assay [5], in [6] and in [8] was inactive.

Turning to `OC/C(Br)=C(\Br)CO`, the Potency result in assay [1], in [2], in assay [3] and in assay [7] was “inactive” each time. Moreover, the compound was classed as inactive in assay [5], in assay [6] and in assay [8].

Take `CC(CCc1ccc2c(c1)OCO2)NN` (stereo unspecified): the Potency result in assay [1], in assay [3], in assay [4], in assay [10] and in assay [7] was “inactive” each time. For the same compound, the result in [5], in assay [6] and in [8] was inactive.

Consider `C[C@@H]1C[C@H]2[C@@H]3CCC4=CC(=O)C=C[C@]4(C)[C@@]3(F)[C@@H](O)C[C@]2(C)[C@@]1(O)C(=O)CO`, for which the Potency entry in assay [1], in assay [2], in assay [3], in [4] and in [7] was “inactive” each time. Further, the compound was called inactive in assay [5], in [6] and in assay [8].

Turning to `CCCCC(CC)CNCC(CC)CCCC` (stereo unspecified), the Potency entry in assay [1], in assay [2], in assay [3], in [10] and in assay [7] was “inactive” throughout. In addition, the compound was classed as inactive in [5], in assay [6] and in assay [8].

In the case of `OC(CCCN1CCCCC1)(c1ccccc1)c1ccccc1`, the Potency entry in assay [1], in assay [2], in assay [3], in [4] and in assay [7] was “inactive” in each case. The call in [5], in assay [6] and in [8] was inactive.

For `CC(=O)[C@H]1CC[C@H]2[C@@H]3C=CC4=CC(=O)CC[C@@]4(C)[C@@H]3CC[C@]12C`, the Potency result in [1], in assay [2] and in [3] was “inactive” in each case. The fluorescence, relative to Rose Bengal in assay [5] is -0.279% [at 18.6 µM]. The fluorescence, % of fluorescein control in [6] is -0.0643% [at 18.6 µM]. Also, the fluorescence, % of triamterene in assay [7] was -0.137% [at 18.6 µM]. The fluorescence, % of fluorescent control in assay [8] is -0.3% [at 18.6 µM].
